Measurements from PubChem BioAssay.
Activity calls are given as the source filed them. Unless noted, no rule for the calls is given here.

How the values were obtained:
[1] = tested on: Wnt5a (protein binding on small-molecule microarray); test: small molecules binding Wnt5a protein – biophysical, small-molecule microarray, 635/667 nm fluorescence, primary screen (AID 1142); conditions: 635 nm fluorescence, higher = more signal;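 also: fluorescence read at 667 nm with signal to noise per printed feature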
[2] = ATP-based viability of Huh7 replicon cells – cell-based, CellTiter-Glo luminescence, basal, 48 h, cytotoxicity control for HCV replication inhibitor project, primary screen (AID 1143); conditions: higher = more signal, called active from +8 up or from −8 down;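 also: Huh7 hepatoma cells carrying a hepatitis C replication reporter with no stimulus; test concentration not given here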
[3] = Pseudomonas biofilm growth suppression – PAO1 strain, BacTiter-Glo luminescence, LB-PBS, primary screen (AID 1144); conditions: P. aeruginosa PAO1 biofilm, 12 h, higher = more signal
[4] = basal CRE-LacZ reporter activity in PC12 – cell-based, unstimulated, primary screen (AID 1145); conditions: no forskolin, luminescence, 4.5 h, higher = more signal, called active from +8 up or from −8 down
[5] = forskolin-driven CRE-LacZ activity in PC12 – cell-based, CRE-LacZ reporter, forskolin-stimulated, primary screen (AID 1146); conditions: luminescence, 4.5 h, higher = more signal, called active from +8 up or from −8 down;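 also: PC12 cells with 6xCRE LacZ reporter stimulated by forskolin 10 µM; beta-galactosidase reporter signal reflecting CREB driven transcription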
[6] = biological target: Streptavidin (Streptomyces avidinii) (UniProt P22629); test: compounds binding control protein streptavidin – biophysical, small-molecule microarray, 635/667 nm fluorescence, artefact control for SMM compound annotation, primary screen (AID 1147); conditions: higher = more signal;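 also: signal reflects streptavidin binding to arrayed compounds as a control protein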
Sequence of Streptavidin (Streptomyces avidinii) (P22629 whole entry, looked up): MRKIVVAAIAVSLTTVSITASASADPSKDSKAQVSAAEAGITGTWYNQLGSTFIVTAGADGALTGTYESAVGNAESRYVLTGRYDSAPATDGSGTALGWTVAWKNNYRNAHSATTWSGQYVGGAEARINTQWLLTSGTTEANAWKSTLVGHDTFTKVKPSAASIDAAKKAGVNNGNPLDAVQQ

[7] = probe aInhba binding on compound microarray – biochemical, small-molecule microarray, 635/667 nm fluorescence, primary screen (AID 1148); conditions: higher = more signal;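 also: score merges 667nm spot fluorescence with signal-to-noise for antibody binding to printed compounds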
Torsin-1A (Homo sapiens) [8] = biological target: Torsin-1A (Homo sapiens) (UniProt O14656); test: TOR1A wild-type binding on microarray – cell lysate, small-molecule microarray, lysate, 635/667 nm, primary screen (AID 1149); conditions: COS7 hTOR1A-WT lysate, 635 nm fluorescence, higher = more signal
Sequence of Torsin-1A (Homo sapiens) (O14656 whole entry, looked up): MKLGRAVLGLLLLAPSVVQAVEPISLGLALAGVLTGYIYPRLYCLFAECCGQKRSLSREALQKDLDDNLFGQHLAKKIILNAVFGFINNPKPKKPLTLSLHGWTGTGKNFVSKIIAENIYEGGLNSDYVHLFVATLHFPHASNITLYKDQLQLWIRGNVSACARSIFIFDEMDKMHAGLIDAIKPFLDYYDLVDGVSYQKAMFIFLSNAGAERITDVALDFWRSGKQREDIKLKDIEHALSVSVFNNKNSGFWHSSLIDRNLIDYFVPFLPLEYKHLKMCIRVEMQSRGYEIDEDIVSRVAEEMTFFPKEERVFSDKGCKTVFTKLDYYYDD

Torsin-1A (Homo sapiens) [9] = biological target: Torsin-1A (Homo sapiens) (UniProt O14656); test: torsin A mutant lysate binding on microarrays – cell lysate, small-molecule microarray, COS7 lysate, 635/667 nm fluorescence, primary screen (AID 1150); conditions: COS7 hTOR1A mutant lysate, 635 nm fluorescence, higher = more signal;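 also: score pools 667 nm emission and signal to noise measuring lysate protein binding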
[10] = tested on: Sonic hedgehog protein (Shh); test: Sonic hedgehog microarray binding compounds – biochemical, small-molecule microarray, 635/667 nm fluorescence, primary screen (AID 1151); conditions: 635 nm fluorescence, higher = more signal;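 also: Shh protein binding to compounds spotted on small-molecule microarray slides; score combines spot fluorescence intensity with signal-to-noise across triplicate slides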
[11] = optical density shifts of acrAB sulA E. coli – strain DRC41, OD650, 48 h, E. coli filamentation inducer project, primary screen (AID 1152); conditions: higher = more signal, called active from +8 up or from −8 down;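 also: E. coli MC1000 strain DRC41 lacking acrAB efflux pump and sulA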
[12] = probe aLefty1 binding on compound microarray – biochemical, small-molecule microarray, 635/667 nm fluorescence, primary screen (AID 1153); conditions: higher = more signal;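 also: score merges spot fluorescence with signal-to-noise ratio from the scanned slide images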
[13] = plasmodial surface anion channel blockers, osmotic lysis – cell-based, P. falciparum Indochina, OD700, 1 h, primary screen (AID 1154); conditions: P. falciparum Indochina infected RBC osmotic lysis, higher = more signal, called active from +8 up or from −8 down
[14] = plasmodial surface anion channel blockers, osmotic lysis – cell-based, P. falciparum Indochina, OD700, 2 h, primary screen (AID 1155);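 also: lysis reports solute entry through the parasite surface anion channel PSAC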; conditions: P. falciparum Indochina infected erythrocytes, higher = more signal, called active from +8 up or from −8 down
[15] = changes in parasitized red cell lysis, either direction – P. falciparum Indochina, OD700, 3 h, PSAC antagonist project, primary screen (AID 1156); conditions: P. falciparum-infected erythrocytes, osmotic lysis, higher = more signal, called active from +8 up or from −8 down
[16] = plasmodial surface anion channel blockers, osmotic lysis – cell-based, P. falciparum Indochina, OD700, 18 h, primary screen (AID 1157); conditions: P. falciparum Indochina infected erythrocytes, osmotic lysis OD700, 18 h; higher = more signal, called active from +8 up or from −8 down
[17] = S6 kinase pathway phospho-S6 level changes – cell-based, A549, cytoblot, luminescence, serum-stimulated, primary screen (AID 1158); conditions: 5 h, higher = more signal;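 also: serum-stimulated A549 lung adenocarcinoma cells; signal is phosphorylated S6 detected by cytoblot immunostaining with HRP secondary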
[18] = biological target: NADPH oxidase 2 (Homo sapiens) (UniProt P04839); test: compounds shifting NOX2 Amplex Red fluorescence – cell-based, HEK293-NOX2, PMA-stimulated, NOX inhibitor project, primary screen (AID 1159); conditions: 45 min, higher = more signal, called active from +8 up or from −8 down; also: test concentration not given here
Sequence of NADPH oxidase 2 (Homo sapiens) (P04839 whole entry, looked up): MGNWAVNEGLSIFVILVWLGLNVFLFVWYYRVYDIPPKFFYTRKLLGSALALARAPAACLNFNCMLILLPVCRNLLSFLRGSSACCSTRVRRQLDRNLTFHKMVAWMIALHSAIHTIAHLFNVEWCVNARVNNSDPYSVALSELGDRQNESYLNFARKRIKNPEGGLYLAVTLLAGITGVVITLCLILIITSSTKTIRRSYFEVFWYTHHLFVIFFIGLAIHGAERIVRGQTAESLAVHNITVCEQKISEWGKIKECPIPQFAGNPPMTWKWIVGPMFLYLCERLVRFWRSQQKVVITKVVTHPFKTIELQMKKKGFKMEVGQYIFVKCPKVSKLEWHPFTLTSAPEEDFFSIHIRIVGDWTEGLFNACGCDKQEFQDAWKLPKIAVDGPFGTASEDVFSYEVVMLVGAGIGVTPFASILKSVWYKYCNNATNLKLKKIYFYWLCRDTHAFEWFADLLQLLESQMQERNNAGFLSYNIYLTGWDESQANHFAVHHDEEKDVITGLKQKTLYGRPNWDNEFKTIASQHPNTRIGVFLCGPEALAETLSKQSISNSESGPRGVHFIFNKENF

[19] = biological target: NADPH oxidase 4 (Homo sapiens) (UniProt Q9NPH5); test: compounds shifting NOX4 Amplex Red fluorescence – cell-based, HEK293-NOX4, tetracycline-induced, NOX inhibitor project, primary screen (AID 1160); conditions: HEK293-NOX4, Amplex Red H2O2 fluorescence, 45 min; higher = more signal, called active from +8 up or from −8 down
Sequence of NADPH oxidase 4 (Homo sapiens) (Q9NPH5 whole entry, looked up): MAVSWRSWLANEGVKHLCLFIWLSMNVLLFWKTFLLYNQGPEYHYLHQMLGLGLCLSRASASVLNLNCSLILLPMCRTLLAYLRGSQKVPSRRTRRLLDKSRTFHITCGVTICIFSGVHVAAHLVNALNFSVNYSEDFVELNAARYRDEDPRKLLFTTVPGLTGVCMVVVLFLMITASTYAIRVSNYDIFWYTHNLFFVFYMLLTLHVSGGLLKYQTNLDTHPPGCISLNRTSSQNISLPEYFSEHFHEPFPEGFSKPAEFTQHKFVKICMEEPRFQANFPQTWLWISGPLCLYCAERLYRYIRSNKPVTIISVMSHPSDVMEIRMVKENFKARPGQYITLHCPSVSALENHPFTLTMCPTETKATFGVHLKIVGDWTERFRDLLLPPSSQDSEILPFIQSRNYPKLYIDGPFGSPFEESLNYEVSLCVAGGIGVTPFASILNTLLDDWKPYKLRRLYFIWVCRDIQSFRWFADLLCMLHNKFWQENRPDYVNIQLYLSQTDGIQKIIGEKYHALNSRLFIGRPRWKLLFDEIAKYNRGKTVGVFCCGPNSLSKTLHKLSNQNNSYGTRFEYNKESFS

[20] = biological target: NADPH oxidase 5 (Homo sapiens) (UniProt Q96PH1); test: compounds shifting NOX5 Amplex Red fluorescence – cell-based, HEK293-NOX5, NOX inhibitor project, primary screen (AID 1161); conditions: HEK293-NOX5, ionomycin, 45 min, higher = more signal
Sequence of NADPH oxidase 5 (Homo sapiens) (Q96PH1 whole entry, looked up): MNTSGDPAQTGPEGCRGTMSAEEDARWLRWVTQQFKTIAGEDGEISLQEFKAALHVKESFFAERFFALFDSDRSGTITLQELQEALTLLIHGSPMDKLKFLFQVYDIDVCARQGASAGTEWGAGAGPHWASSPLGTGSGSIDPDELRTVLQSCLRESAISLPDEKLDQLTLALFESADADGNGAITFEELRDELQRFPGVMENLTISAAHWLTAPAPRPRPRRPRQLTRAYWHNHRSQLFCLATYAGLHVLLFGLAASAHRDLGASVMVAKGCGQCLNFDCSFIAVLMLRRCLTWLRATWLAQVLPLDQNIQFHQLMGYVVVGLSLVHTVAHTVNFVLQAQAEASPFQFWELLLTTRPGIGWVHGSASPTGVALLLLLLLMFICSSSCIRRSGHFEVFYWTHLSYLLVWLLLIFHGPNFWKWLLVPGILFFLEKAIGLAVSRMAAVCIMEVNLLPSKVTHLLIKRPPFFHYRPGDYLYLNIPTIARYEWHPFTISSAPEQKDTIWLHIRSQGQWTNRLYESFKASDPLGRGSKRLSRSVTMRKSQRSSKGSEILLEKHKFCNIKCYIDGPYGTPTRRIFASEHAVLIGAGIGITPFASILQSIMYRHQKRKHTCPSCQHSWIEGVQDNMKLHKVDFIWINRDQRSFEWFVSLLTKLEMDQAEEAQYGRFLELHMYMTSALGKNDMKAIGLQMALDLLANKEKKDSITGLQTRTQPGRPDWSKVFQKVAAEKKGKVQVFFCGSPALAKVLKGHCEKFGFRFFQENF

| SMILES | composite z-score [1] | z-score [2] | z-score [3] | z-score [4] | z-score [5] | composite z-score [6] | composite z-score [7] | composite z-score (Torsin-1A (Homo sapiens) [8]) | composite z-score (Torsin-1A (Homo sapiens) [9]) | composite z-score [10] | z-score [11] | composite z-score [12] | z-score [13] | z-score [14] | z-score [15] | z-score [16] | z-score [17] | z-score [18] | z-score [19] | z-score [20] |
| --- | --- | --- | --- | --- | --- | --- | --- | --- | --- | --- | --- | --- | --- | --- | --- | --- | --- | --- | --- | --- |
| COc1ccccc1CN1C(=O)c2ccccc2[C@@H](C(=O)NC(C)C)[C@@H]1c1ccc(CO)cc1 | 0.428 | -0.486 (inactive) | 0.464 (inactive) | -0.735 (inactive) | -0.784 (inactive) | 0.131 | 0.46 | -0.0764 | 0.0096 | 1.84 | 0.671 (inactive) | 0.211 | 1.18 (inactive) | 0.525 (inactive) | 0.797 (inactive) | 0.376 (inactive) | 0.0984 | 0.372 (inactive) | 1.44 (inactive) | 0.976 |
| Cc1ccc(S[C@]2(C(=O)NC3CC3)CC(=O)N(Cc3ccccc3Cl)[C@@H]2c2ccc(CO)cc2I)cc1 | 1.3 | -1.5 (inactive) | -0.637 (inactive) | 0.145 (inactive) | 1.13 (inactive) | 0.163 | 0.0471 | 0.765 | 1.01 | 1.67 | 0.386 (inactive) | 0.191 | 6.9 (inactive) | 0.789 (inactive) | 0.796 (inactive) | 0.0589 (inactive) | -0.331 | 1.53 (inactive) | -1.86 (inactive) | 1.12 |
| O=C1O[C@@H](c2ccccc2)[C@@H](c2ccccc2)N2[C@@H](c3ccc(O)cc3)[C@]3(C(=O)Nc4ccccc43)[C@@H](C(=O)Nc3nc4ccccc4s3)[C@H]12 | 1.09 | -4.19 (inactive) | -1.87 (inactive) | 0.389 (inactive) | -0.0768 (inactive) | 0.243 | -0.128 | 0.0151 | 0.325 | 0.183 | -0.198 (inactive) | -0.209 | 1.37 (inactive) | 2.29 (inactive) | -0.492 (inactive) | 1.82 (inactive) | -0.132 | 0.642 (inactive) | 0.0436 (inactive) | 0.933 |
| C=C(C(=O)CC[C@H](OC(C)=O)c1cccc(OCCO)c1)C(C)C | -0.161 | -3.05 (inactive) | -0.0576 (inactive) | 0.798 (inactive) | 1.04 (inactive) | -0.608 | -0.0719 | -0.34 | -0.241 | 0.144 | 0.667 (inactive) | -0.283 | 2.12 (inactive) | -1.94 (inactive) | 1.7 (inactive) | -1.7 (inactive) | 0.617 | -1.48 (inactive) | -0.481 (inactive) | -1.61 |
| Cc1ccc(S[C@]2(C(=O)NCc3ccccc3)CC(=O)N(C(C)C)[C@@H]2c2ccc(CO)cc2I)cc1 | 0.292 | -1.11 (inactive) | 0.201 (inactive) | 0.208 (inactive) | 1.95 (inactive) | -0.505 | 0.0028 | -0.0397 | -0.609 | -1.37 | 0.0841 (inactive) | 0.33 | 5.42 (inactive) | 1.19 (inactive) | 0.121 (inactive) | 0.301 (inactive) | 0.0741 | 2.05 (inactive) | -1.1 (inactive) | -0.199 |
| CC[C@@H]1[C@H]2C3C(=O)N(CC)C(=O)C3CC(=O)[C@H]2[C@H](c2ccc(C)cc2)N1S(=O)(=O)c1ccc(C)cc1 (stereo not given in full) | 0.163 | -2.9 (inactive) | 0.394 (inactive) | -0.77 (inactive) | -0.878 (inactive) | 1.4 | -0.0986 | -0.343 | 0.112 | 0.514 | -0.272 (inactive) | 0.0026 | 2.27 (inactive) | 1.99 (inactive) | 0.925 (inactive) | 1.3 (inactive) | -0.12 | 0.5 (inactive) | 0.458 (inactive) | 0.0674 |
| COCCOC(=O)N1C(=O)[C@@]2(c3cc(C#Cc4ccc(OC)cc4)ccc31)[C@H](C(=O)NC[C@H](O)c1ccccc1)[C@H]1C(=O)O[C@H](c3ccccc3)[C@H](c3ccccc3)N1[C@@H]2c1ccc(O)cc1 | 0.317 | -2.05 (inactive) | -0.392 (inactive) | -1.01 (inactive) | -1.19 (inactive) | 0.582 | 0.0228 | 0.772 | 0.527 | 1.73 | -0.16 (inactive) | 0.289 | 1.48 (inactive) | 0.702 (inactive) | -0.784 (inactive) | 0.704 (inactive) | 0.236 | 1.04 (inactive) | 0.0374 (inactive) | 0.00809 |
| CC(C)C(=C=CC[C@@H](O)c1ccccc1OCCO)C[C@@H](O)COCc1ccccc1 | 0.679 | -5.62 (inactive) | 0.173 (inactive) | 18.5 (active) | -0.762 (inactive) | 0.235 | 0.15 | 0.636 | 1.1 | 1.98 | 1.6 (inactive) | -0.103 | 6.77 (inactive) | 2.19 (inactive) | -1.43 (inactive) | -0.119 (inactive) | 0.86 | 0.0182 (inactive) | 0.489 (inactive) | -1.52 |
